Reference: PMC5540273 (PLoS ONE, 2017)

Assays:
Conditions in all cases: concentration: 1 μM,replicates: in singlicate; n = 1
[1] = tested on: T1, ASK2
T1 construct: gene MAP3K6

[2] = tested on: AURKA
[3] = tested on: AURKB
[4] = tested on: AURKC
[5] = tested on: AXL
[6] = tested on: T2, BIKE
T2 construct: gene BMP2K

[7] = tested on: BLK
[8] = tested on: BMPR1A
[9] = tested on: BMPR1B
[10] = tested on: BMPR2
[11] = tested on: BMX
[12] = tested on: BRAF
[13] = tested on: T3, BRK
T3 construct: gene PTK6

[14] = tested on: BRSK1
[15] = tested on: BRSK2
[16] = tested on: BTK
[17] = tested on: BUB1
[18] = tested on: CAMK1B
[19] = tested on: CAMK1D
[20] = tested on: CAMK1G
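Also: KINOMEscan kinase panel screen.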

| SMILES | %Inh [1] | %Inh [2] | %Inh [3] | %Inh [4] | %Inh [5] | %Inh [6] | %Inh [7] | %Inh [8] | %Inh [9] | %Inh [10] | %Inh [11] | %Inh [12] | %Inh [13] | %Inh [14] | %Inh [15] | %Inh [16] | %Inh [17] | %Inh [18] | %Inh [19] | %Inh [20] |
| --- | --- | --- | --- | --- | --- | --- | --- | --- | --- | --- | --- | --- | --- | --- | --- | --- | --- | --- | --- | --- |
| COC(=O)c1cccc(NC(=O)NC2CCN(c3ccnc(Nc4cc(OC)c(OC)c(OC)c4)n3)C2)c1 (centres unmarked) [GSK1379767] | 0% | 72% | 39% | 73% | 0% | 60% | 0% | 11% | 0% | 26% | 30% | 0% | 8% | 0% | 0% | 37% | 48% | 38% | 14% | 0% |
| O=C(Nc1ccc(Oc2ccc3nc(NC(=O)C4CC4)cn3n2)c(F)c1)c1cccn(-c2ccccc2)c1=O | 0% | 0% | 4% | 42% | 90.4% | 25% | 90.3% | 12% | 0% | 0% | 46% | 41% | 72% | 3% | 5% | 0% | 0% | 0% | 14% | 0% |
| CC(=O)c1c(-c2ccncc2)[nH]c(-c2ccncc2)c1C [GW493036] | 0% | 0% | 16% | 5% | 17% | 23% | 38% | 0% | 0% | 24% | 0% | 19% | 3% | 0% | 0% | 7% | 84% | 0% | 20% | 0% |
| COc1ccc(Nc2nccc(N3CCC(NC(=O)c4cccc(C#N)c4)C3)n2)cc1 (centres unmarked) [GSK1379730] | 0% | 0% | 0% | 22% | 21% | 22% | 38% | 6% | 0% | 0% | 0% | 0% | 8% | 0% | 0% | 28% | 53% | 13% | 0% | 0% |
| COc1cc2ncn(-c3cc(OCC4CCCCC4)c(C(N)=O)s3)c2cc1OC [GSK204559] | 8% | 0% | 13% | 60% | 0% | 90% | 33% | 0% | 0% | 5% | 10% | 0% | 8% | 30% | 45% | 0% | 17% | 6% | 16% | 11% |
| Cl.Cl.NC[C@H](CC1CCCCC1)NC(=O)c1ccc(-c2ccnc3[nH]ccc23)s1 [GSK1581428] | 26% | 93.8% | 96.8% | 73% | 96.3% | 99.1% | 0% | 8% | 23% | 1% | 2% | 0% | 5% | 11% | 17% | 0% | 44% | 0% | 36% | 9% |
| CN1CCN(CCCNc2nccc(-c3c(-c4ccc(F)cc4)nn4cc(C(N)=O)ccc34)n2)CC1 [GW622475] | 0% | 20% | 5% | 10% | 17% | 26% | 56% | 0% | 37% | 0% | 20% | 49% | 6% | 9% | 29% | 0% | 25% | 0% | 21% | 21% |
| c1ccc(Oc2ccc(Nc3ccnc4ccc(-c5ccccn5)cc34)cc2)cc1 [GW407034] | 11% | 6% | 19% | 4% | 0% | 8% | 90.2% | 11% | 0% | 26% | 44% | 13% | 81% | 12% | 0% | 61% | 12% | 5% | 0% | 5% |
| Cc1nnc(-c2ccc3occ(-c4ccc(S(C)=O)cc4)c3n2)o1 (centres unmarked) | 0% | 0% | 0% | 0% | 0% | 0% | 0% | 0% | 0% | 0% | 0% | 0% | 0% | 0% | 0% | 0% | 0% | 0% | 17% | 3% |
| O=c1[nH]cc(-c2ccc(O)cc2)c2sc(-c3ccncc3)cc12 [GSK1033723] | 0% | 16% | 8% | 8% | 96.1% | 19% | 0% | 0% | 0% | 39% | 18% | 1% | 7% | 29% | 0% | 0% | 15% | 0% | 20% | 1% |
| O=C(Nc1cccc(C(F)(F)F)c1)c1cccc(Oc2ccc3nccn3n2)c1 | 21% | 5% | 9% | 6% | 31% | 15% | 6% | 0% | 12% | 21% | 8% | 76% | 4% | 31% | 100% | 0% | 12% | 0% | 3% | 0% |
| FC(F)(F)c1cc(Br)cc(Nc2nccc(-c3cnn4ncccc34)n2)c1 [GW810578] | 25% | 9% | 16% | 16% | 3% | 29% | 0% | 8% | 7% | 0% | 10% | 0% | 0% | 0% | 0% | 0% | 16% | 29% | 5% | 18% |
| C[C@@H]1CNc2c(sc3ccc4nc(-c5ccncc5)ccc4c23)C(=O)N1 | 0% | 0% | 17% | 9% | 81% | 19% | 0% | 12% | 7% | 0% | 0% | 0% | 0% | 64% | 59% | 0% | 77% | 0% | 25% | 0% |
| Cn1ccc2ncnc(Oc3ccc(NC(=O)Nc4cccc(C(F)(F)F)c4)c(Cl)c3)c21 | 0% | 0% | 51% | 29% | 75% | 0% | 6% | 15% | 0% | 0% | 15% | 46% | 5% | 0% | 0% | 0% | 0% | 16% | 16% | 1% |
| Cn1ccc2ncnc(Oc3ccc(NC(=O)Nc4cncc(C(F)(F)F)c4)c(Cl)c3)c21 | 0% | 0% | 25% | 0% | 59% | 0% | 9% | 0% | 0% | 0% | 0% | 52% | 0% | 0% | 0% | 0% | 0% | 0% | 0% | 0% |
| Cc1cccc(-c2nc(Nc3ccncc3)c3sccc3n2)n1 [GW869641] | 29% | 48% | 43% | 30% | 33% | 13% | 15% | 4% | 82% | 37% | 11% | 36% | 6% | 0% | 7% | 58% | 54% | 16% | 24% | 7% |
| CC(=O)Nc1nc2cnc(Nc3cc(NC(=O)c4cccc(CC(C)(C)C#N)c4)ccc3C)nc2s1 | 0% | 11% | 3% | 0% | 20% | 0% | 32% | 0% | 2% | 0% | 9% | 99.9% | 0% | 23% | 14% | 51% | 30% | 0% | 8% | 0% |
| CN1CCN(CCNc2nc3cc(Oc4ccc(NC(=O)Nc5cc(C(F)(F)F)ccc5F)cc4)ccc3[nH]2)CC1.Cl.Cl [GW768504] | 0% | 9% | 22% | 13% | 82% | 0% | 14% | 12% | 0% | 0% | 0% | 0% | 0% | 0% | 6% | 0% | 0% | 0% | 0% | 4% |
| Cn1ccc2ncnc(Oc3ccc(NC(=O)Nc4ccnc(C(F)(F)F)c4)c(Cl)c3)c21 | 0% | 18% | 34% | 0% | 12% | 0% | 0% | 0% | 6% | 0% | 17% | 45% | 0% | 0% | 0% | 0% | 5% | 0% | 0% | 31% |
